According to PubChem BioAssay AID1159580 (chemical genetic matrix, 2015):
Screen size: about 5,500 compounds; about 2,000 (36%) were called active. About 18% were inconclusive and are not listed. Cut-off read from the data, not from the text of the source: active = normalized growth mostly below about 0.91 (no sharp cut-off); inconclusive = no clear call, values can overlap the other calls; inactive = mostly above about 0.92. The list shows a part of the results.

Assay: chemical genetic growth profiling, strain panel (AID 1159580);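 note: tested at 20 µM; growth read once vehicle control cultures reached saturation at 30 °C; 1 = growth at the plate median or of vehicle wells; lower values mean less growth of the strain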
Conditions: growth OD

Measured: normalized growth

O=C(O[C@@H]1Cc2c(O)cc(O)cc2O[C@@H]1c1ccc(O)c(O)c1)c1cc(O)c(O)c(O)c1
inactive: S. cerevisiae deletion strains, locus YJR066W, strain TOR1, active compounds read low 0.93 | S. cerevisiae deletion strains, locus YKL009W, strain mrt4, active compounds read low 1.02 | S. cerevisiae deletion strains, locus YKL068W, active compounds read low 1.01 | S. cerevisiae deletion strains, locus YKL085W, strain MDH1 (second series), active compounds read low 0.997 | S. cerevisiae deletion strains, locus YKL085W, strain MDH1, active compounds read low 0.997 | S. cerevisiae deletion strains, locus YKL160W, strain elf1, active compounds read low 0.97 | S. cerevisiae deletion strains, locus YKR001C, strain vps1, active compounds read low 1.04 | S. cerevisiae deletion strains, locus YKR026C, strain gcn3, active compounds read low 1.03 | S. cerevisiae deletion strains, locus YKR091W, strain srl3, active compounds read low 1.02 | S. cerevisiae deletion strains, locus YLL001W, strain dnm1, active compounds read low 0.982 | S. cerevisiae deletion strains, locus YLL026W, active compounds read low 1.03 | S. cerevisiae deletion strains, locus YLL041C, strain sdh2, active compounds read low 1.02 | S. cerevisiae deletion strains, locus YLR027C, strain aat2, active compounds read low 0.993 | S. cerevisiae deletion strains, locus YLR039C, strain RIC1, active compounds read low 0.715 | S. cerevisiae deletion strains, locus YLR102C, strain apc9, active compounds read low 1.01 | S. cerevisiae deletion strains, locus YLR113W, strain HOG1, active compounds read low 1.01 | S. cerevisiae deletion strains, locus YLR221C, strain rsa3, active compounds read low 1.01 | S. cerevisiae deletion strains, locus YLR258W, strain gsy2, active compounds read low 0.952 | S. cerevisiae deletion strains, locus YLR262C, strain YPT6 (second series), active compounds read low 0.909 | S. cerevisiae deletion strains, locus YLR268W, strain sec22, active compounds read low 0.94 | S. cerevisiae deletion strains, locus YLR320W, strain mms22, active compounds read low 1.02 | S. cerevisiae deletion strains, locus YLR357W, strain rsc2, active compounds read low 0.865 | S. cerevisiae deletion strains, locus YLR370C, strain arc18, active compounds read low 0.935 | S. cerevisiae deletion strains, locus YLR371W, strain rom2, active compounds read low 0.916 | S. cerevisiae deletion strains, locus YLR384C, strain iki3, active compounds read low 1.03 | S. cerevisiae deletion strains, locus YLR418C, strain cdc73, active compounds read low 0.963 | S. cerevisiae deletion strains, locus YML032C, strain rad52, active compounds read low 1.02 | S. cerevisiae deletion strains, locus YML120C, strain ndi1, active compounds read low 1 | S. cerevisiae deletion strains, locus YML124C, strain tub3, active compounds read low 1.03 | S. cerevisiae deletion strains, locus YMR078C, strain ctf18, active compounds read low 1.02 | S. cerevisiae deletion strains, locus YMR129W, active compounds read low 1.03 | S. cerevisiae deletion strains, locus YMR205C, strain PFK2, active compounds read low 1.03 | S. cerevisiae deletion strains, locus YMR223W, strain ubp8, active compounds read low 0.985 | S. cerevisiae deletion strains, locus YMR231W, strain pep5, active compounds read low 0.972 | S. cerevisiae deletion strains, locus YMR263W, strain SAP30, active compounds read low 0.997 | S. cerevisiae deletion strains, locus YMR307W, strain GAS1, active compounds read low 0.606 | S. cerevisiae deletion strains, locus YNL067W, strain RPL9B, active compounds read low 0.961 | S. cerevisiae deletion strains, locus YNL071W, strain lat1, active compounds read low 1.02 | S. cerevisiae deletion strains, locus YNL183C, strain NPR1, active compounds read low 0.938 | S. cerevisiae deletion strains, locus YNL233W, strain BNI4, active compounds read low 0.932 | S. cerevisiae deletion strains, locus YNL248C, strain rpa49, active compounds read low 0.973 | S. cerevisiae deletion strains, locus YNL250W, strain rad50, active compounds read low 1.04 | S. cerevisiae deletion strains, locus YNL271C, strain bni1, active compounds read low 1.02 | S. cerevisiae deletion strains, locus YNL298W, strain CLA4, active compounds read low 1.01 | S. cerevisiae deletion strains, locus YNL307C, strain MCK1, active compounds read low 1.01 | S. cerevisiae deletion strains, locus YNL322C, strain KRE1 (second series), active compounds read low 1.06 | S. cerevisiae deletion strains, locus YNR049C, strain mso1, active compounds read low 1.04 | S. cerevisiae deletion strains, locus YNR052C, strain pop2, active compounds read low 0.989 | S. cerevisiae deletion strains, locus YOL012C, strain htz1 0.447 | S. cerevisiae deletion strains, locus YOL147C, strain pex11, active compounds read low 1.02 | S. cerevisiae deletion strains, locus YOR001W, strain rrp6, active compounds read low 1.01 | S. cerevisiae deletion strains, locus YOR061W, strain CKA2, active compounds read low 0.925 | S. cerevisiae deletion strains, locus YOR069W, strain VPS5, active compounds read low 0.97 | S. cerevisiae deletion strains, locus YOR070C, strain gyp1, active compounds read low 0.97 | S. cerevisiae deletion strains, locus YOR080W, strain dia2, active compounds read low 0.983 | S. cerevisiae deletion strains, locus YOR083W, strain WHI5, active compounds read low 0.961 | S. cerevisiae deletion strains, locus YOR136W, strain idh2, active compounds read low 1.01 | S. cerevisiae deletion strains, locus YOR144C, strain elg1, active compounds read low 1.02 | S. cerevisiae deletion strains, locus YOR184W, strain ser1, active compounds read low 0.969 | S. cerevisiae deletion strains, locus YOR231W, strain MKK1, active compounds read low 0.992 | S. cerevisiae deletion strains, locus YOR265W, strain rbl2, active compounds read low 0.988 | S. cerevisiae deletion strains, locus YOR270C, strain vph1, active compounds read low 0.923 | S. cerevisiae deletion strains, locus YOR290C, strain snf2, active compounds read low 0.97 | S. cerevisiae deletion strains, locus YOR316C, strain cot1, active compounds read low 1.03 | S. cerevisiae deletion strains, locus YPL055C, strain LGE1, active compounds read low 0.761 | S. cerevisiae deletion strains, locus YPL078C, strain atp4, active compounds read low 0.986 | S. cerevisiae deletion strains, locus YPL106C, strain sse1, active compounds read low 0.896 | S. cerevisiae deletion strains, locus YPL240C, strain hsp82, active compounds read low 1.01 | S. cerevisiae deletion strains, locus YPL241C, strain CIN2, active compounds read low 0.973 | S. cerevisiae deletion strains, locus YPL256C, strain CLN2, active compounds read low 1.01 | S. cerevisiae deletion strains, locus YPR119W, strain clb2, active compounds read low 1.04 | S. cerevisiae deletion strains, locus YPR141C, strain kar3, active compounds read low 1 | S. cerevisiae deletion strains, locus YPR163C, strain tif3, active compounds read low 1.03 | S. cerevisiae deletion strains, locus YPR167C, strain met16, active compounds read low 1.03 | S. cerevisiae deletion strains, strain wtn01, active compounds read low 0.963
active: S. cerevisiae deletion strains, locus YJR043C, strain POL32, active compounds read low 0.792 | S. cerevisiae deletion strains, locus YLR058C, strain SHM2, active compounds read low 0.883 | S. cerevisiae deletion strains, locus YLR342W, strain FKS1 (second series), active compounds read low 0.628 | S. cerevisiae deletion strains, locus YLR342W, strain FKS1, active compounds read low 0.831 | S. cerevisiae deletion strains, locus YML016C, strain PPZ1, active compounds read low 0.841 | S. cerevisiae deletion strains, locus YMR058W, strain fet3, active compounds read low 0.564 | S. cerevisiae deletion strains, locus YMR125W, strain sto1, active compounds read low 1.12 [resistant] | S. cerevisiae deletion strains, locus YNL209W, strain ssb2, active compounds read low 0.597 | S. cerevisiae deletion strains, locus YOL006C, strain TOP1, active compounds read low 0.507 | S. cerevisiae deletion strains, locus YOR106W, strain vam3, active compounds read low 0.622 | S. cerevisiae deletion strains, locus YPL051W, strain arl3, active compounds read low 0.776 | S. cerevisiae strains, strain wild type, active compounds read low 0.702
